# Assay outcomes (PubChem)
# ADAM17 inh – inhibitors of human ADAM17; recombinant ADAM17, EDANS/DABCYL FRET peptide cleavage; inhibition, % at 6.95 µM; actives 0.83% (n = 370,000); P78536; AID 720648;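 active = inhibition above the mean of compounds lying between control limits plus 3 SD, set per campaign, cut at about 8.5% in these data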;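 also: 0% = DMSO-only wells as the low control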
# PLCg1 inh – blocks human PLC-gamma1 enzyme activity | P19174 | purified PLC-gamma1, fluorogenic substrate, fluorescence | inhibition, % at 12.2 µM | actives 0.84% (n = 370,000); in the data active = inhibition above about 9.5%
# ADAM10 inh – inhibitors of human ADAM10 | recombinant ADAM10, EDANS/DABCYL FRET peptide cleavage, 3 h | O14672 | inhibition, % at 7 µM | actives 0.62% (n = 370,000);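 active = inhibition above a per-campaign cutoff equal to the mean of compounds falling between control-based bounds plus 3 SD, cut at about 20% in these data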;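 also: 0% = DMSO wells while the 100% control is not disclosed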
# sPLA2-III inh – Blocks human group III sPLA2 activity; QFRET BODIPY PC-A2 liposome hydrolysis, fluorescence; inhibition, % at 12.2 µM; actives 0.56% (n = 370,000); AID 743126;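 active = inhibition above mean plus 3 SD of compounds lying within the high and low control bounds, cut at about 19% in these data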;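 also: 0% = median of test compound wells and 100% = no enzyme DMSO wells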
# proKLK7 act – activates the human kallikrein-7 zymogen; P49862; purified proKLK7, EDANS-DABCYL substrate fluorescence; 100% is mature enzyme control, 0% vehicle; activation, % at 7 µM; actives 0.9% (n = 370,000); AID 652039;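 active = activation above the mean of all tested compounds plus 3 SD, computed per campaign excluding outliers beyond control limits, cut at about 13% in these data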
# PLC-beta3 inh – inhibitors of human phospholipase C beta3. Q01970. Purified PLC-beta3, fluorogenic substrate, fluorescence. inhibition, % at 12.2 µM. actives 0.18% (n = 370,000); in the data active = inhibition above about 11%;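 also: 0% = median of compound wells on plate and 100% = full blocker control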
# Target sequence (Q01970 whole entry, looked up): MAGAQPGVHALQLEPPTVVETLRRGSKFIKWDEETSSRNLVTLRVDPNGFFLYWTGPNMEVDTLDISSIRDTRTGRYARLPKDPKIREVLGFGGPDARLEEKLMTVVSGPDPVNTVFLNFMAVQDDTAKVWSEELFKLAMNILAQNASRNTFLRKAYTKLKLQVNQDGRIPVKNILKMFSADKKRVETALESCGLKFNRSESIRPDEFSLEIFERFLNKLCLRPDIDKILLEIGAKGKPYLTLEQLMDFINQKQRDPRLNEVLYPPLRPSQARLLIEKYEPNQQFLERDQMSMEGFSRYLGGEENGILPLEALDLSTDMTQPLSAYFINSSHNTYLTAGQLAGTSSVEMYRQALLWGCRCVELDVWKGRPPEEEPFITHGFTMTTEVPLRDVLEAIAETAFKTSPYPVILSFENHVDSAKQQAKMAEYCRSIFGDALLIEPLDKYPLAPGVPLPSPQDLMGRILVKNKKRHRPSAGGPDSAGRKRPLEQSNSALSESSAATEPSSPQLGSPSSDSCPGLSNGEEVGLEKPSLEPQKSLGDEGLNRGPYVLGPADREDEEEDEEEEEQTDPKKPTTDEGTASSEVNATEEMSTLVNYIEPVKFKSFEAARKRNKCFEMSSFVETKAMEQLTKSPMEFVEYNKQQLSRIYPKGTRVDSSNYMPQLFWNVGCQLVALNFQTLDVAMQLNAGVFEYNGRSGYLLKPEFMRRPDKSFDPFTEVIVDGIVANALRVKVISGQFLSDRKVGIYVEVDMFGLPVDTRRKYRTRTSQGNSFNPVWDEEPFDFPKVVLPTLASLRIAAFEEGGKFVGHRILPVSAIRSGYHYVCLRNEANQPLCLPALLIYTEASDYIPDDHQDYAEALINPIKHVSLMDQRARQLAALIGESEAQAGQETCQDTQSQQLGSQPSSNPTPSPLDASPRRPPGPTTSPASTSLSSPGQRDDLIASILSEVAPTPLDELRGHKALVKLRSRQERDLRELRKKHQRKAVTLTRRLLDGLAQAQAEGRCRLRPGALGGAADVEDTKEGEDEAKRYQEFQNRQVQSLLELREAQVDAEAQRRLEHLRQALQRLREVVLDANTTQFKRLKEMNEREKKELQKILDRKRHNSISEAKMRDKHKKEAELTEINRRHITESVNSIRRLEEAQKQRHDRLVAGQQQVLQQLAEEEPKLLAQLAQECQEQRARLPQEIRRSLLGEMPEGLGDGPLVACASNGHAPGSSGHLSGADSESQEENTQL
# ADAM10 confirm – confirmation of inhibitors of human ADAM10; shares compounds with ADAM10 inh; ADAM10 QFRET peptide cleavage, EDANS fluorescence; inhibition, % at 6.95 µM; actives 1% (n = 2,100); AID 743208;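 active = inhibition above about 20% chosen separately for each screening run, limit read from the data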;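 also: 0% = DMSO wells and 100% = marimastat wells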
# ADAM17 counter – counter-screen for ADAM10 exosite inhibitors: inhibitors of human ADAM17 | shares compounds with ADAM10 inh | ADAM17 QFRET peptide cleavage, EDANS fluorescence | inhibition, % at 6.95 µM | actives 0.5% (n = 2,100) | AID 743214;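 active = mean triplicate inhibition above the solvent-only control wells' mean plus 3 SD, cut at about 12% in these data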;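 also: 0% = DMSO wells and 100% = marimastat wells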
# ADAM10 ctr – counter-screen for ADAM17 exosite inhibitors: inhibitors of human ADAM10 | shares compounds with ADAM17 inh | recombinant ADAM10, EDANS/DABCYL FRET peptide cleavage, 3 h | inhibition, % at 6.95 µM | actives 47% (n = 2,900) | AID 743256;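 active = mean inhibition over the triplicate runs exceeds the activity threshold set in the earlier primary screen, cut at about 20% in these data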;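 also: 0% = DMSO wells and 100% = marimastat wells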
# ADAM17 confirm – human ADAM17 inhibition, confirmation | recombinant ADAM17, EDANS/DABCYL QFRET peptide cleavage | inhibition, % at 6.95 µM | shares compounds with ADAM17 inh | actives 65% (n = 2,900);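 active = mean inhibition across replicates above the hit cutoff set in the primary screen, cut at about 8.5% in these data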;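 also: 0% = DMSO wells and 100% = marimastat wells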
# Numbers without * were called inactive; · = no result shown. Most compounds without a hit are left out; they make up all but 3.4% or so of the library.
SMILES,ADAM17 inh,PLCg1 inh,ADAM10 inh,sPLA2-III inh,proKLK7 act,PLC-beta3 inh,ADAM10 confirm,ADAM17 counter,ADAM10 ctr,ADAM17 confirm
O=C(COC(=O)c1ccc(Sc2ncn[nH]2)c([N+](=O)[O-])c1)Nc1ccc(Cl)c(Cl)c1,10.0*,2,20*,-23,0,-2,8,1,38*,20*
O=S1(=O)c2c(NCc3ccco3)cccc2Oc2ccccc2CN1Cc1cn(Cc2ccc(F)cc2)nn1,1,-39,-1,-8,-2,-50,·,·,·,·
O=C(Nc1ccc(Cl)c(Cl)c1)OCCNC(=O)c1cccc(Cl)c1,9.0*,-1,28*,-43,0,-1,5,1,28*,16*
Fc1cccc(-c2c(-c3ccccc3)ncc3cc(F)ccc23)c1,0,-3,-6,4,0,-3,·,·,·,·
O=S1(=O)c2ccc(N3CCN(Cc4ccccc4F)CC3)cc2Oc2ccccc2CN1Cc1cn(Cc2ccccc2C(F)(F)F)nn1,0,-3,-2,4,0,-2,·,·,·,·
COc1ccc(S(=O)(=O)Nc2ccc(CC#N)cc2)cc1,-1,-1,5,-3,0,-1,·,·,·,·
COc1ccc(C2CC(O)(c3ccccc3)Oc3c(C)ccc(C)c32)cc1 (configuration not stated),19*,5,36*,11,1,6,7,3,18,13*
O=C(c1ccc(C(F)(F)F)cc1)N1CCC(=O)N([C@H](COCc2ccc(C(F)(F)F)cc2)Cc2ccccc2)CC1,12*,2,28*,-2,0,3,8,2,28*,16*
CCCCCCCCCCOC(=O)Cn1c(COc2cccc(C)c2)[n+](C)c2ccccc21,2,5,-1,-169,0,0,·,·,·,·
Cc1cnc(CN(C)C(=O)C2CCC(=O)N(CCc3ccccc3)C2)[nH]1 (configuration not stated),3,4,-1,-3,0,-2,·,·,·,·
CN(C)c1ccc(C(CNS(=O)(=O)c2ccc(F)c(F)c2)c2c[nH]c3ccccc23)cc1 (configuration not stated),14*,0,40*,-30,-1,-25,13,4,55*,31*
COc1cc(F)ccc1Oc1cccc2c1S(=O)(=O)N(C1CC1)C[C@@H](COCc1ccccc1)O2,11*,1,29*,-8,2,3,4,1,27*,17*
Cc1ccccc1-c1cc(-c2ccccc2O)n[nH]1,11*,7,24*,-25,0,3,3,1,14,10.0*
Nc1nc(Nc2ccccc2)nc(NCc2ccco2)c1[N+](=O)[O-],9.7*,7,22*,-14,0,6,2,1,36*,19*
N#CCC[C@H]1CC[C@]2(CCCN(C(=O)c3ccno3)C2)O1,-4,5,-9,16,0,-1,·,·,·,·
Cc1ccc(-c2cc(-c3ccccc3Cl)[nH]n2)c(O)c1,9.5*,6,24*,-37,0,5,6,2,15,9.1*
CCCOc1ccc(F)cc1-c1cc(C(=O)NCc2ccccc2)[nH]n1,3,-1,-2,-6,0,-2,·,·,·,·
COC(=O)CSc1nnc(-c2cc(-c3ccccc3)n[nH]2)n1N,2,1,1,1,0,4,·,·,·,·
CCN(CC(=O)Nc1cccc(OC)c1)CC(=O)Nc1ccc(Br)c(C)c1,12*,6,23*,-37,0,-2,2,1,45*,16*
Cc1ccc(-c2cc(-c3ccc(C)cc3O)[nH]n2)cc1,12*,4,33*,-34,0,-3,9,3,25*,14*
Cc1ccc(C)c(NC(=O)Cn2nnc(-c3ccncc3)n2)c1,-2,1,1,13,0,1,·,·,·,·
COc1ccc(C(=O)C2CCCN(C(=O)Cn3ccc(C)n3)C2)cc1OC (configuration not stated),-4,3,-7,2,0,-5,·,·,·,·
NC(=O)C1CCCN(C(=O)c2ccc(Cl)cc2)C1 (configuration not stated),0,2,-3,10,0,6,·,·,·,·
C#CCNC(=O)C[C@H]1C[C@@]2(C(=O)OC)C(=C[C@H](COCc3ccccc3)O[C@@H]2C)N(Cc2ccc(Cl)cc2Cl)C1=O,3,1,6,-18,1,-1,·,·,·,·
O=C(NO)c1ccc(OC(F)F)cc1,15*,4,25*,-8,0,7,11,2,15,19*
SMILES,ADAM17 inh,PLCg1 inh,ADAM10 inh,sPLA2-III inh,proKLK7 act,PLC-beta3 inh,ADAM10 confirm,ADAM17 counter,ADAM10 ctr,ADAM17 confirm
Fc1c(F)c(C(F)(F)F)c(F)c(F)c1N/N=C\c1cccs1,9.8*,2,24*,-1,-1,2,14,4,32*,19*
CCOc1ccccc1NC(=O)COC(=O)C(CC)c1ccccc1 (configuration not stated),11*,3,22*,-5,1,6,2,0,16,5
O=C(COC(=O)C12CC3CC(CC(C3)C1)C2)Nc1ccc(OC(F)F)cc1,15*,6,27*,-21,0,3,4,1,24*,12*
COc1ccc(N(Cc2ccccc2)S(=O)(=O)c2cccc(C(=O)Nc3ccccn3)c2)cc1,4,1,1,2,0,-7,·,·,·,·
N=c1c2c(ncn1Cc1ccco1)Oc1ccc3ccccc3c1C2c1ccccc1 (configuration not stated),11*,-1,20*,-17,0,-7,7,2,19,12*
Oc1ccc(C[C@H]2CN([C@@H](Cc3ccc(O)cc3)CN3CCC[C@@H]3CN3C(=S)NC[C@@H]3Cc3ccccc3)C(=S)N2CC2CCCCCC2)cc1,5,0,1,-2,0,-2,·,·,·,·
